The panel holds about 79,000 compounds, 15% with a hit somewhere; the sample as a whole holds those more often. Calls of active or inactive are those of the source. Rule as the data show it: active = growth inhibition above about 70%; inactive = the rest.
Tests used:
[1] = NCI Yeast Anticancer Drug Screen. Data for the rad50 strain (AID 155);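 also: 0% = growth of vehicle-only cultures of the same strain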; details: S. cerevisiae rad50 strain growth inhibition, stronger effect = higher value
How it was run: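 Inhibition values express reduced yeast growth in compound-treated cultures relative to vehicle-treated controls.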

[2] = NCI Yeast Anticancer Drug Screen. Data for the mec2-1 strain (AID 157); details: S. cerevisiae mec2-1 strain, stronger effect = higher value
How it was run: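 Growth inhibition is read against vehicle-treated controls after compound exposure of the mec2-1 yeast strain, which is defective in DNA damage repair or cell cycle control.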

[3] = NCI Yeast Anticancer Drug Screen. Data for the sgs1 mgt1 strain (AID 161);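 also: 0% = growth of cultures given vehicle only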; details: S. cerevisiae sgs1 mgt1 strain, stronger effect = higher value
How it was run: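 Compounds are added to genetically altered yeast, and growth is compared with cultures given vehicle alone to give percent inhibition.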

[4] = NCI Yeast Anticancer Drug Screen. Data for the cln2 rad14 strain (AID 165);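 also: 0% = growth equal to vehicle treated cultures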; details: S. cerevisiae cln2 rad14 strain, stronger effect = higher value
How it was run: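 Growth inhibition, relative to vehicle-treated controls, is the read-out. The test organism is a yeast strain with defined genetic alterations, cln2 rad14.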

[5] = NCI Yeast Anticancer Drug Screen. Data for the bub3 strain (AID 167); details: S. cerevisiae bub3 mutant strain, stronger effect = higher value
How it was run: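 Steps: expose the mutant yeast strain to compound; grow alongside vehicle-treated cultures; measure growth; express inhibition against the vehicle cultures.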

[6] = NCI Yeast Anticancer Drug Screen. Data for the mlh1 rad18 strain (AID 175); details: S. cerevisiae mlh1 rad18 strain growth inhibition, stronger effect = higher value
How it was run: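 Cells of a genetically altered yeast strain, deficient in DNA damage repair, were treated with compound. Their growth was then compared with that of vehicle-treated cultures to give inhibition.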

[7] = at 5.0 µM (retest, dose inferred, filed as 0.5)
[8] = at 50.0 µM (retest, dose inferred, filed as 5.0)

Measured: growth inhibition

Cc1ccccc1C1SCc2nc3ccccc3n21 (stereo not given)
inactive: [1]; [7] -9% | [1]; [8] -7% | [1]; at 50.0 µM -17.1% | [2]; [7] -3% | [2]; [8] -4% | [2]; at 50.0 µM 8.3% | [3]; [7] -5% | [3]; [8] 1% | [3]; at 50.0 µM 14.7% | [4]; [7] -13% | [4]; [8] -20% | [5]; [7] -4% | [5]; [8] -1% | [5]; at 50.0 µM -6.4% | [6]; [7] -9% | [6]; [8] -9% | [6]; at 50.0 µM -25.1%
active: [4]; at 50.0 µM 75.3%

COc1ccc(/C(=N/NC(N)=O)C(c2ccc(OC)cc2)C2C(=O)Oc3ccccc32)cc1 (stereo not given)
inactive: [1]; [7] -7% | [2]; [7] -59% | [3]; [7] -4% | [4]; [7] 0% | [5]; [7] 0% | [6]; [7] -2%
active: [1]; [8] 88% | [1]; at 50.0 µM 98.2% | [2]; [8] 96% | [2]; at 50.0 µM 99% | [3]; [8] 86% | [3]; at 50.0 µM 98.6% | [4]; [8] 77% | [4]; at 50.0 µM 88.8% | [5]; [8] 83% | [5]; at 50.0 µM 99.2% | [6]; [8] 95% | [6]; at 50.0 µM 98.4%

CC(=O)O[C@H]1CC[C@@]2(C)C(CC[C@]3(C)C2CC=C2[C@@H]4CC(C)(C)CC[C@]4(C(=O)NCCN(C)C)CCC23C)C1(C)C (stereo not given in full)
inactive: [1]; [7] -3% | [2]; [7] -2% | [3]; [7] -2% | [4]; [7] -4% | [4]; [8] 57% | [4]; at 50.0 µM 5.3% | [5]; [7] -2% | [5]; at 50.0 µM -21.4% | [6]; [7] -2%
active: [1]; [8] 94% | [1]; at 50.0 µM 77% | [2]; [8] 98% | [2]; at 50.0 µM 95.4% | [3]; [8] 98% | [3]; at 50.0 µM 72.7% | [5]; [8] 87% | [6]; [8] 93% | [6]; at 50.0 µM 97.7%

O=C(CNc1ccc([N+](=O)[O-])cc1)Nn1c(-c2ccccc2)nc2ccccc2c1=O
active: [1]; at 50.0 µM 82.1% | [2]; at 50.0 µM 70.5% | [3]; at 50.0 µM 72.7% | [5]; at 50.0 µM 91.8% | [6]; at 50.0 µM 85.4%
inactive: [1]; [7] 18% | [1]; [8] 23% | [2]; [7] 3% | [2]; [8] 26% | [3]; [7] 6% | [3]; [8] 25% | [4]; [7] 11% | [4]; [8] 19% | [4]; at 50.0 µM 38.8% | [5]; [7] 4% | [5]; [8] 54% | [6]; [7] 2% | [6]; [8] 28%

COC(=Nc1ccccc1)SSC(C)C
active: [1]; [8] 77% | [1]; at 50.0 µM 84.5% | [2]; at 50.0 µM 86.8% | [3]; [8] 87% | [3]; at 50.0 µM 81.6% | [5]; [8] 92% | [5]; at 50.0 µM 86.2% | [6]; at 50.0 µM 85.5%
inactive: [1]; [7] 23% | [2]; [7] 19% | [2]; [8] 57% | [3]; [7] 38% | [4]; [7] 38% | [4]; [8] 66% | [4]; at 50.0 µM 46.4% | [5]; [7] 46% | [6]; [7] 21% | [6]; [8] 64%

O=C1OCC2=C1C(c1ccc(Cl)cc1)c1cc3c(cc1O2)OCO3 (stereo not given)
inactive: [1]; [7] 8% | [1]; [8] 10% | [1]; at 50.0 µM -23.4% | [2]; [7] 9% | [2]; [8] 8% | [2]; at 50.0 µM -20.4% | [3]; [7] 4% | [3]; [8] 16% | [3]; at 50.0 µM -5.5% | [4]; [7] 2% | [4]; [8] 18% | [4]; at 50.0 µM 19.4% | [5]; [7] 17% | [5]; [8] 21% | [5]; at 50.0 µM 6.15% | [6]; [7] 17% | [6]; [8] 7% | [6]; at 50.0 µM -15.8%

CCN(CC)CCNc1ccc(OC)c2cccnc12
inactive: [1]; [7] 15% | [1]; [8] 30% | [2]; [7] 1% | [2]; [8] 9% | [3]; [7] 8% | [3]; [8] 16% | [4]; [7] 5% | [4]; [8] -2% | [5]; [7] 10% | [5]; [8] 16% | [6]; [7] 17% | [6]; [8] 25%
active: [1]; at 50.0 µM 99.3% | [2]; at 50.0 µM 99.4% | [3]; at 50.0 µM 99.3% | [4]; at 50.0 µM 98% | [5]; at 50.0 µM 99.5% | [6]; at 50.0 µM 98.8%

CC1=Nc2ccccc2/C1=C\c1c(C)[nH]c2ccccc12
inactive: [1]; [7] 33% | [2]; [7] 39% | [3]; [7] 38% | [4]; [7] 10% | [5]; [7] 53% | [6]; [7] 58% | [6]; at 50.0 µM -32.6%
active: [1]; [8] 96% | [1]; at 50.0 µM 83% | [2]; [8] 98% | [2]; at 50.0 µM 86.8% | [3]; [8] 97% | [3]; at 50.0 µM 85.2% | [4]; [8] 96% | [4]; at 50.0 µM 74.3% | [5]; [8] 97% | [5]; at 50.0 µM 87.8% | [6]; [8] 94%

CN(C)c1nc(N(C)C)nc([N+](C)(C)C)n1
active: [1]; at 50.0 µM 98.5% | [2]; at 50.0 µM 98% | [3]; at 50.0 µM 99.1% | [4]; at 50.0 µM 96.5% | [5]; at 50.0 µM 98% | [6]; at 50.0 µM 98.7%
inactive: [1]; [7] 1% | [1]; [8] -1% | [2]; [7] -3% | [2]; [8] 1% | [3]; [7] -1% | [3]; [8] -4% | [4]; [7] -3% | [4]; [8] -1% | [5]; [7] 0% | [5]; [8] -5% | [6]; [7] -5% | [6]; [8] -7%

COc1cccc2nc3c(C(=O)NCCN(C)C)cccc3cc12
inactive: [1]; [7] 60% | [2]; [7] 15% | [2]; [8] 43% | [2]; at 50.0 µM 15.9% | [3]; [7] 24% | [3]; [8] 56% | [3]; at 50.0 µM 10.4% | [4]; [7] 15% | [4]; [8] 49% | [4]; at 50.0 µM -7.1% | [5]; [7] 22% | [5]; [8] 47% | [5]; at 50.0 µM -50.6% | [6]; [7] 24% | [6]; [8] 65% | [6]; at 50.0 µM 0.05%
active: [1]; [8] 94% | [1]; at 50.0 µM 81.7%
